FLuc counter = firefly luciferase modulation, counter-screen for miR-21 project | P08659 | purified FLuc, Km substrates, luminescence inhibition | Potency, µM (doses to about 57.5 µM), without a hit: top-dose activity change, negative = inhibition, most hits filed as inhibitors | 360,000 tested, 6.9% active | AID 588342;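 also: plate controls were vehicle for no effect and reference inhibitor for full effect; nearly all actives have a fitted effect of over 55% in size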
Target sequence (P08659 whole entry, looked up): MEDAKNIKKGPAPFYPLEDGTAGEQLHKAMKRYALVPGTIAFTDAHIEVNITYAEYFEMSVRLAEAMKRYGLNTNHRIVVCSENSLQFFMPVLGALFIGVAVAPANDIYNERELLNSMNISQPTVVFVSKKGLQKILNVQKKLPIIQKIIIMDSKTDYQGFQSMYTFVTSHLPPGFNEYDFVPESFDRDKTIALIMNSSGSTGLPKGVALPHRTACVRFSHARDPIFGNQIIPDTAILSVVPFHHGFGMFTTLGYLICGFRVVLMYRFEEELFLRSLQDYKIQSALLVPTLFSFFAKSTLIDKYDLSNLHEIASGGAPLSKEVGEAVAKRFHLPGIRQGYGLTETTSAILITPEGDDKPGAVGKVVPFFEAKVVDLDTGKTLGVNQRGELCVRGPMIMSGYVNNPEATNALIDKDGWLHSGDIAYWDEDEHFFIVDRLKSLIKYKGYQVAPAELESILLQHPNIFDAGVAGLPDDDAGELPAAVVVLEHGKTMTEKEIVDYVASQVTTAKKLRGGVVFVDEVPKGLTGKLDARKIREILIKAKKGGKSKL
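Purified P. pyralis luciferase (10nM final) with 10uM D-luciferin and 10uM ATP (Km levels) in 50mM Tris acetate pH 7.5, 10mM Mg acetate, 0.01% Tween-20, 0.05% BSA; qHTS 6-point titration, ~60 µM downward; luminescence read.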
NPC1 promoter act = NPC1 promoter activation. 320,000 tested, 2.4% active. AID 485313. Potency, µM (doses to about 9.22 µM), for the others: top-dose activation, most hits filed as activators. Huh7 NPC1 promoter luciferase reporter, 24 h; also: % of control where 0% means no effect; nearly all actives have a fitted effect of over 60% in size
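Luminescence read-out of NPC1 promoter-driven luciferase in stably transfected Huh7 cells; compounds delivered in DMSO and left 24 h at 37C, 5% CO2, qHTS titration format.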
ELG1 genotox = induces genotoxicity in HEK293T cells with luciferase-tagged ELG1; HEK293T ELG1-luciferase reporter, luminescence, 16 h; Potency, µM (highest dose often 46 µM), without a hit: at the top dose activity change, positive = activation, most hits filed as activators; AID 504466; 330,000 tested, 1.3% active; also: % of control where 0% means no effect; nearly all actives have a fitted effect of over 60% in size
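Luminescence read-out: rising ELG1-luciferase signal, reflecting elevated ELG1 protein under genetic stress, flags genotoxic compounds. Cells were treated for 16 hr at 37 °C before ONE-Glo detection.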
SMN2 splice up = enhancers of SMN2 splice variant expression; Potency, µM (series often up to 46.1 µM), inactives show top-dose activity change, positive = activation, usual class: activators; HEK293 SMN2-luciferase splicing reporter, luminescence, 30-36 h; 210,000 tested, 2.8% active; also: % of control where 0% means no effect; nearly all actives have a fitted effect of over 55% in size
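HEK293 cells carry an SMN2 minigene-luciferase reporter in which exon 7 inclusion puts luciferase in frame. Cells were seeded at 2000 cells/well, attached for 10-12 hours, then exposed to compounds for 30-36 hours at 37C before ONE-Glo luminescence.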
Rab9 promoter act = Rab9 promoter activation. Huh7 Rab9 promoter-luciferase reporter, luminescence, 24 h. Potency, µM (top dose mostly 9.22 µM), for the others: at the top dose activation, negative = inhibition, usual class: activators. 320,000 tested, 2.8% active. AID 485297; also: % of control where 0% means no effect; nearly all actives have a fitted effect of over 60% in size
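Cells were plated at 1500 per well in reduced-serum medium with 10% FBS and left 2 h. Compound in DMSO was then added for 24 h at 37 °C. Reporter signal was read by luminescence after 10 min with luciferase detection reagent.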
Luc counter = blocks Kinase-Glo luciferase, a counter-screen artifact. Q27757. Kinase-Glo luciferase, ATP luminescence, 8 min. Potency, µM (top dose mostly 38.3 µM), for the others: at the top dose activity change, negative = inhibition, hits mostly inhibitors. 200,000 tested, 0.28% active; also: % is scaled to controls: 0 for no effect and ±100 for the full control effect; nearly all actives have a fitted effect of over 60% in size
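Substrate mix (final 50 mM imidazole pH 7.2, 50 mM KCl, 7 mM MgCl2, 10 uM ATP, 0.01% Tween 20, 0.05% BSA) plus pin-tool compound, then Kinase-Glo detection mix; 8 min ambient, luminescence read.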
The depositor's hits bear a star; u = inconclusive; x = no result given; ! = a repeat was not active; [ ] = remark or other dose. This is a sample that favours compounds with a hit; in the whole collection about 7.4% have one here. Calls follow the shape of the dose curve; as a rule, active = well fitted curve in the direction sought with a large enough effect; inconclusive = small, poorly fitted or top-dose-only effect, or another doubt; inactive = no such curve, though single readings can be large; an effect the other way counts as inactive or inconclusive. Potency is read from the fitted curve at half-maximal effect.

SMILES	FLuc counter	NPC1 promoter act	ELG1 genotox	SMN2 splice up	Rab9 promoter act	Luc counter
COC(=O)/C(=C/c1c[nH]c2ccccc12)NC(C)=O	3%	-3%	-1%	1%	-2%	0%
O=C(Cc1csc(NC(=O)Nc2ccc(Cl)cc2)n1)NCc1ccccn1	1.1µM*	u	1%	x	u	x
Cc1ccc(-n2ncc3c(=O)n(CC(=O)N4CCCCCC4)cnc32)cc1	17µM*	2%	2%	-25%	3%	5%
Cc1ccccc1-c1nc(CS(=O)(=O)CC(=O)NCc2cccc(Cl)c2)c(C)o1	-8%	x	x	3%	x	x
CCC(C(=O)O)N1C(=O)/C(=C/C(C)=C/c2ccccc2)SC1=S (configuration not stated)	-2%	-5%	0%	x	4%	x
O=C(COC(=O)c1ccc([N+](=O)[O-])o1)Nc1ccc(F)cc1	x	x	0%	x	x	x
C=CCNC(=O)C1CC(=O)N(c2ccc(OCc3ccc(F)cc3)cc2)C1 (configuration not stated)	7.6µM*	1.1µM*	18µM*	x	1.4µM*	x
O=C1C=C(N2CCCCCC2)C(=O)N1c1ccc(Cl)cc1	2.1µM*	1.6µM*	u	x	2.2µM*	x
COc1ccc(C(=O)NCCc2csc(-c3ccc(Cl)cc3)n2)cc1	12µM*	x	x	x	x	x
CCOC(=O)C(=CN=C(N)Nc1nc2ccccc2o1)C(=O)OCC	-2%	u	u	x	u	2%
Cc1ccc(C(=O)/C=C/Nc2ccccc2C(N)=O)o1	5.4µM*	x	x	11µM*	x	u
N#C/C(=C\c1ccc(F)cc1)C(=O)NCC1CCCO1 (configuration not stated)	3%	x	x	-8%	x	x
CCN(CC)C(=O)c1cn(-c2ccccc2)nc1-c1ccc2c(c1)OCCO2	-1%	-5%	-9%	-25%	18%	5%
O=C(OCC(=O)N1CCN(C(=O)c2ccco2)CC1)c1cc(-c2ccc(F)cc2)nc2ccccc12	11µM*	-2%	-19%	-8%	-13%	-4%
COc1ccc(Oc2ccc(/C=C/C(=O)c3ccc(O)cc3)cc2[N+](=O)[O-])cc1	24µM*	-1%	-15%	-103%	-9%	2%
COCCn1c(C)cc(C2=NNC(=NC3CC3)SC2)c1C	0.24µM*	-42%	-19%	-103%	-37%	7.1µM*
COCCn1c(C)cc(O)c(C(c2ccccc2)N2CCC(C)CC2)c1=O (configuration not stated)	-3%	x	x	x	x	x
COc1cc(/C=C2\CCCc3c2nc2ccccc2c3C(=O)O)cc(Br)c1O	u	-4%	0%	x	0%	x
Cc1ccc(Nc2nc(N)nc(CCl)n2)cc1	1.9µM*	-49%	17%	x	-49%	x
S=C(NCCc1ccccc1)Nc1cnc2ccccc2c1	27µM*	25%	u	u	u	3%
O=C(c1cc(-c2cccs2)on1)N1CCN(C(c2ccccc2)c2ccccc2)CC1	1%	-32%	-8%	-14%	-54%	-2%
COC(=O)c1ccc(CNC(=O)CCc2c[nH]c3ccccc23)cc1	4%	-1%	7%	x	-2%	x
COc1ccc(-n2c(-c3ccc(C)cc3)cc3c2CC(C)(C)CC3=O)cc1Cl	-2%	x	x	-4%	x	x
O=C(O)COc1cccc(NC(=O)c2ccccc2)c1	u	2%	-1%	20%	-1%	-8%
COc1ccc(/C=N/NC(=O)c2nonc2N)cc1OC	u	-4%	7%	x	-4%	x
SMILES	FLuc counter	NPC1 promoter act	ELG1 genotox	SMN2 splice up	Rab9 promoter act	Luc counter
Fc1cccc(NCc2cn3ccccc3n2)c1	9.5µM*	1.8µM*	2.3µM*	2.5µM*	0.79µM*	u
C=CCN1c2ccccc2[C@]23C[C@@H](C(=O)OC)N(S(=O)(=O)c4c(C)noc4C)C2=NC(C(=O)OC)=C(C(=O)OC)[C@H]13	x	x	x	11%[9.22 µM]	x	-2%[7.66 µM]
COCc1cc(C)nc2sc(C(=O)Nc3ccccc3Br)c(N)c12	8.5µM*	15%	7%	x	21%	x
Cn1nc(C(=O)OCC(=O)c2ccc(Br)cc2)c2ccccc2c1=O	0%	1%	-1%	x	1%	x
C=C(C)CNC(=O)c1ccc2nc(Cc3ccc(OC)cc3)oc2c1	11µM*	2.2µM*	u	x	2.8µM*	x
CC1CCC(NC(=O)c2ccc(NC(=O)CC3SC(N4CCCC4)=NC3=O)cc2)CC1 (configuration not stated)	u	2.5µM*	19%	x	2.2µM*	x
CCOc1ccc(C(=O)N/N=C/c2ccc(-c3ccc(S(=O)(=O)Nc4ncccn4)cc3)o2)cc1	19µM*	8%	5%	13%	-1%	-5%
CC(C)OC(=O)CC(=O)CSc1nc2c(cc1C#N)CCCC2	13µM*	x	x	2%	x	-1%
COCCNC(=O)c1ccc2c3n(nc2c1)-c1ccc(Cl)cc1CO3	8.5µM*	1.4µM*	u	x	3.5µM*	x
COc1cc(/C=N/NC(=O)c2[nH]nc3c2CCc2ccccc2-3)ccc1O	27µM*	1%	-4%	0%	0%	0%
Oc1cccc(/C=N/c2c(-c3ccco3)nc3ccccn23)c1	6µM*	u	u	24%	u	u
COCCNC(=O)COc1ccc(OCCNC[C@H](O)COc2ccccc2)cc1	x	x	x	-4%	x	x
O=C(Nc1ccc(-c2nc3ccccc3[nH]2)cc1)c1ccc2c(c1)OCO2	x	4%	11%	9%	u	2%
COc1ccc(C2C(C(N)=O)=C(C)Nc3nc(-c4cccc(Cl)c4)nn32)cc1OC (configuration not stated)	-1%	7%	u	18µM*	0%	2%
O=C(CSc1ccc(-c2ccccc2)nn1)N1CCOCC1	-17%	17%	u	6.3µM*	18%	-23%
CC(C)c1ccc(S(=O)(=O)c2cnc(SCC(=O)Nc3cccc(C(F)(F)F)c3)nc2N)cc1	1%	x	x	x	x	x
O=C(N/N=C/c1cn(-c2cccs2)nc1-c1ccccc1)c1ccccc1Br	6.7µM*	7%	3%	u	8%	1%
Cc1ccccc1NC(=O)c1c(C)oc2ccc(O)c(CN3CCCC3)c12	-1%	x	x	4%	x	x
CN(C(=O)c1ccncc1)c1nnc(-c2ccccn2)s1	17µM*	23%	u	u	u	0%
COc1ccc2oc(C(=O)OCC(=O)Nc3cccc(S(=O)(=O)N4CCOCC4)c3)c(C)c2c1	u	0%	1%	x	0%	x
Cc1cc(C)nc(N/N=C/c2cccc([N+](=O)[O-])c2)n1	-19%	1%	0%	x	10%	x
O=C(Nc1nnc(S(=O)(=O)Nc2ccccc2)s1)C1CCCCC1	8.5µM*!	-3%	0%	x	-6%	x
COCCNC(=O)CSc1nc2cc3c(cc2c(=O)n1CCCCCC(=O)NCCc1ccc(OC)c(OC)c1)OCO3	0%	x	x	x	x	x
CCCCNC(=O)Nc1ccc(Br)cn1	u	u	u	-8%	u	-3%
Cn1ncc2c(Nc3cccc(C#N)c3)ncnc21	-3%	x	x	x	x	x
CCN(Cc1ccccc1)c1ccc(/C=N/N2CCOCC2)cc1	u	17%	13%	-14%	12%	-3%
c1ccc(-c2csc(Nc3cccnc3)n2)nc1	19µM*	u	u	u	u	0%

Source: PubChem (National Center for Advancing Translational Sciences (NCATS))
